Compound activity (PubChem)
Most compounds without a hit are left out; they make up all but 7.5% or so of the library.
Vaccinia mCherry: inhibitors of vaccinia virus infection (mCherry reporter signal). Vaccinia virus mCherry reporter infection, fluorescence. hit rate 0.63% among 310,000. Potency, µM (doses to about 36.5 µM), most hits filed as inhibitors; calls by dose curve; tested in A549 cells; further: nearly all actives have a fitted effect of over 35% in size
VACV Venus inh: vaccinia inhibition (Venus reporter). Vaccinia virus Venus reporter expression, fluorescence. Potency, µM (highest dose often 36.5 µM), actives largely listed as inhibitors. hit rate 0.46% among 330,000. AID 720580; calls by dose curve; tested in A549 cells; further: nearly all actives have a fitted effect of over 30% in size
HCMV antiviral: blocks human cytomegalovirus replication; HFF cells, HCMV-luciferase reporter, 72 h; hits give low values; activity change, negative = inhibition, % at 57.5 µM; hit rate 4.5% among 410,000; AID 1259415; in the data active means activity change below about -60%; inconclusive means no clear call, values can overlap the other calls; inactive means above about -39%
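Luciferase read-out from HCMV-luciferase-infected HFFs (MOI 1 PFU/cell) 72 h post infection at 37C; compounds added after 16 h cell attachment; activity normalized between buffer-only basal and Salinomycin (10uM) inhibitor controls.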
HCV inh: inhibitors of hepatitis C virus infection | Huh7.5.1 HCVcc-Cre infection, luciferase reporter, 44 h | Potency, µM (titrated, usually from 41.8 µM), actives largely listed as inhibitors | hit rate 3.4% among 340,000 | AID 651820
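Whole-lifecycle infectious HCVcc-Cre system; cells 1,000/well, compound then virus (~0.5 moi) added 4 h after plating, 44 h culture. Luciferase read 15 sec following 15 min substrate incubation, room temp.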
FBPA Giardia inh: Giardia lamblia aldolase inhibition; Potency, µM (titrated, usually from 59.6 µM), hits mostly inhibitors; purified Giardia FBPA; A8B2U2; AID 2451; hit rate 0.71% among 290,000; further: nearly all actives have a fitted effect of over 55% in size
Target sequence (A8B2U2 whole entry, looked up): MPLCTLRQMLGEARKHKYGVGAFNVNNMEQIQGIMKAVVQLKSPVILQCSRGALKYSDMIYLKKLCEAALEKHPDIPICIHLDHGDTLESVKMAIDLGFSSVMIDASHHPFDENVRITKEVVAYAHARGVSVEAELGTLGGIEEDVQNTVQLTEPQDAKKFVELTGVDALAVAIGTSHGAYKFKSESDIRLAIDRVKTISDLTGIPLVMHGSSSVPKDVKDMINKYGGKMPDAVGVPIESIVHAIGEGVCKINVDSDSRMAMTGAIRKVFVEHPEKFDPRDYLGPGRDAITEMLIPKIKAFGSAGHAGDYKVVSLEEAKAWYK
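40 nM FBPA preincubated 10 min at RT with compound (up to 57.5 uM final), then substrate plus GAPDH/TPI/NAD/arsenate coupling and diaphorase/resazurin added. Fluorescence read after 20 min at RT, 525/598 nm.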
FMDV inh: foot and mouth disease virus antiviral activity; FMDV antiviral cell-based qHTS; Potency, µM (top dose mostly 57.9 µM), usual class: inhibitors; AID 1159524; hit rate 1.2% among 410,000; calls by dose curve; tested in HEK293T cells; further: read-out not given here; nearly all actives have a fitted effect of over 45% in size
Each line names hits and unclear results; the compound was inactive in the other large screens. Unless noted, the call rests on the fitted dose curve; in most records, active means well fitted curve in the direction sought with a large enough effect; inconclusive means small, poorly fitted or top-dose-only effect, or another doubt; inactive means no such curve, though single readings can be large; an effect the other way counts as inactive or inconclusive.

CCC(C)NS(=O)(=O)c1ccc(S(=O)(=O)N(CCc2ccc(OC)c(OC)c2)Cc2cccs2)cc1 (stereo not drawn)	Vaccinia mCherry inconclusive, HCMV antiviral -64, HCV inh 11µM
O=c1[nH]c(/C(Cl)=C/c2cc(Cl)ccc2O)nc2cc(Cl)ccc12	HCMV antiviral -70, FMDV inh inconclusive
O=C(CSCc1c(Cl)cccc1Cl)Nc1ccccc1-c1ccccc1	Vaccinia mCherry inconclusive, HCMV antiviral -66, HCV inh inconclusive
CN1C2C=C3C(C#N)=C(N)C(C#N)(C#N)[C@H](c4c(F)cccc4F)[C@H]3C1CC2 (stereo partly drawn)	none (no result: FBPA Giardia inh, FMDV inh)
CC1=NC(=O)C(N=Nc2cccc(C(=O)O)c2)N1c1ccccc1 (stereo not drawn)	FMDV inh 8.9µM (no result: Vaccinia mCherry, VACV Venus inh)
CN1CCN(c2nc(-c3ccccc3)c3cc(Cl)ccc3n2)CC1	none
CC(NC(=O)CCSc1nc(-c2ccco2)cc(C(F)(F)F)n1)c1ccccc1 (stereo not drawn)	HCMV antiviral inconclusive, HCV inh inconclusive (no result: Vaccinia mCherry, VACV Venus inh, FBPA Giardia inh)
O=C(CCl)NN=C(c1ccccc1)c1ccccc1	HCMV antiviral inconclusive, FMDV inh 25µM
COc1ccc(C2Nc3ccccc3C(=O)N2c2cccc3ccccc23)cc1COc1c(C)cccc1C (stereo not drawn)	VACV Venus inh inconclusive (no result: HCMV antiviral, HCV inh, FBPA Giardia inh, FMDV inh)
CN(C)c1ccc(C2CCc3ccccc3N2C(=O)c2ccccc2)cc1 (stereo not drawn)	none (no result: HCMV antiviral, HCV inh, FBPA Giardia inh, FMDV inh)
O=C(NCC1CCCO1)c1cccc2c1C(=O)c1ccc(N3CCC(Cc4ccccc4)CC3)cc1S2(=O)=O (stereo not drawn)	Vaccinia mCherry inconclusive, HCV inh inconclusive, FMDV inh 13µM (no result: HCMV antiviral, FBPA Giardia inh)
Cc1cc(Cl)ccc1OC(C)C(=O)Nc1ccccc1N1CCOCC1 (stereo not drawn)	HCV inh 10µM, FMDV inh inconclusive
COC(=O)C1=C(C)N(c2cccc(C)c2)C(=O)/C1=C\c1cccs1	HCMV antiviral -99, HCV inh inconclusive (no result: Vaccinia mCherry)
COc1ccc(C(=O)Oc2c(OC)cc(C(=S)N3CCOCC3)cc2OC)cc1OC	none (no result: Vaccinia mCherry, VACV Venus inh)
Cc1cccc(C(=O)N(Cc2nc3ccccc3c(=O)[nH]2)C2CCCC2)c1	none
CCN1C(=O)c2ccccc2Sc2ccc(NC(=O)Nc3ccc(Br)c(C)c3)cc21	Vaccinia mCherry inconclusive, VACV Venus inh inconclusive, HCMV antiviral -102, FMDV inh inconclusive (no result: HCV inh, FBPA Giardia inh)
COc1ccccc1C(=O)N1CCN(CCc2ccccc2)CC1	none (no result: Vaccinia mCherry, VACV Venus inh)
CSc1ccc(C(=S)N2CCN(C)CC2)cc1	none (no result: FMDV inh)
CCOc1cc(CNc2ccc(N(C)C)cc2)cc(Br)c1OCC(=O)NC(C)(C)C	HCV inh 11µM, FBPA Giardia inh 5µM, FMDV inh 14µM (no result: Vaccinia mCherry)
COc1ccc(OC)c(Nc2cc(C)nc3ccc(C)cc23)c1	HCV inh 22µM, FMDV inh inconclusive (no result: FBPA Giardia inh)
COc1cc2c(c(OC)c1OC)-c1ccc(NC(=O)c3ccc(F)cc3)c(=O)cc1[C@@H](NC(C)=O)CC2	VACV Venus inh inconclusive, HCV inh inconclusive, FMDV inh inconclusive
CCOC(=O)c1c(C)n(-c2ccccc2)c2ccc(OCCN(C)C)cc12	HCV inh 16µM
CC(C)C[C@@H](CNCC(=O)[C@H](C)NC(=O)c1[nH]cnc1C(=O)N[C@@H](C)CN)NC(=O)c1nc[nH]c1C(=O)N[C@@H](CC(=O)O)C(=O)O	none (no result: FBPA Giardia inh)
Cn1c(=O)oc2ccc(S(=O)(=O)Nc3ccc(Cl)cc3[N+](=O)[O-])cc21	HCMV antiviral -62 (no result: Vaccinia mCherry, VACV Venus inh, HCV inh, FBPA Giardia inh, FMDV inh)
O=C(Cc1ccc(Br)cc1)NO	none (no result: HCMV antiviral, HCV inh, FBPA Giardia inh, FMDV inh)
COC(=O)c1ccc(NC(=O)CCNS(=O)(=O)c2cccc3nsnc23)cc1	none (no result: HCV inh, FBPA Giardia inh)
CSc1nc(N2CCN(c3ccccc3)CC2)cc(N2CCN(c3ccccc3)CC2)n1	HCV inh inconclusive
CC(=O)c1sc(N)c(C(=O)OC(C)C)c1C	VACV Venus inh inconclusive, HCV inh 14µM (no result: Vaccinia mCherry)
Cc1cc2c(cc1C)NC(CC(=O)Nc1ccccc1SC(F)(F)F)C(=O)N2 (stereo not drawn)	none (no result: HCV inh, FBPA Giardia inh)
COC(=O)c1ccc(Oc2cc(C)nc(-n3nc(C)cc3C)n2)cc1	HCMV antiviral -76, HCV inh inconclusive (no result: Vaccinia mCherry, VACV Venus inh)
